Screening data as filed in PubChem.
TDP1 block: TDP1 (human) enzyme inhibition; recombinant TDP1, AlphaScreen DNA substrate cleavage; Potency, µM (highest dose often 130 µM), inactives show at the highest dose activity change, negative = inhibition, hits mostly inhibitors; 0.28% of 350,000 active; AID 485290; note: nearly all actives have a fitted effect of over 40% in size
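Signal: AlphaScreen proximity between streptavidin donor and anti-FITC acceptor beads on intact substrate. Reaction: Tdp1 1 nM, substrate 15 nM final, 5 min RT after 15 min compound preincubation.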
KAT2A inh: GCN5L2 (KAT2A) acetyltransferase inhibition; GCN5L2 HAT assay, ThioGlo1 CoA-SH fluorescence; Potency, µM (doses to about 58.9 µM), without a hit: at the top dose activity change, negative = inhibition, hits mostly inhibitors; AID 504327; Q92830; 0.21% of 390,000 active
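ThioGlo1-coupled HAT assay: 20nM GCN5L2, 70uM acetyl-CoA, 75uM H3(1-25) peptide, pH 7.5. Fluorescence read at 340/540nm at start and after 20 min at room temperature.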
PLK1 PBD block: inhibitors of human PLK1 polo-box domain binding. P53350. Potency, µM, for inactives: max response, negative = inhibition, actives largely listed as inhibitors. Plk1 PBD binding of FITC phosphopeptide, fluorescence polarization. 2.8% of 360,000 active. AID 720504; note: series mostly up to about 57 µM; nearly all actives have a fitted effect of over 65% in size
Target sequence (P53350 whole entry, looked up, the tested form may be a part): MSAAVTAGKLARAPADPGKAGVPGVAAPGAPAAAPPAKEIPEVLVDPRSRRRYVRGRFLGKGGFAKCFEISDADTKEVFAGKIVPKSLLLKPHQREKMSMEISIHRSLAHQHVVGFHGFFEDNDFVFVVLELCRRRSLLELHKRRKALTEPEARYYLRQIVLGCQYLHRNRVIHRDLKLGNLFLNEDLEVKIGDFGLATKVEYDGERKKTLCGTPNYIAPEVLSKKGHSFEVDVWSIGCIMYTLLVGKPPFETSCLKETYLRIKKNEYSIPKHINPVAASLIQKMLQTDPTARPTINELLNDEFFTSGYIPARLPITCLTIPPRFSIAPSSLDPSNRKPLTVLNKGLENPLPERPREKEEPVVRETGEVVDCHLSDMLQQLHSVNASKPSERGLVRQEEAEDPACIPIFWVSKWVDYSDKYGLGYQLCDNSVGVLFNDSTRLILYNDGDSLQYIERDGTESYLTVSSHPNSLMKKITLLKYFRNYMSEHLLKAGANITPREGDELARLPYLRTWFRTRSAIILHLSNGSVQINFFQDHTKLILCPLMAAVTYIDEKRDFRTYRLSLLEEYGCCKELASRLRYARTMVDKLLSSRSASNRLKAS
TDP1 cell CPT: DT40-hTDP1 cell growth loss with CPT; chicken DT40 Tdp1-/-;hTDP1 cells + 20 nM CPT, ATP luminescence, 48 h; Potency, µM (doses to about 46.2 µM), for inactives: top-dose activity change, negative = growth inhibition, usual class: inhibitors; 12% of 420,000 active; note: nearly all actives have a fitted effect of over 55% in size
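Chicken DT40 Tdp1-/- cells stably complemented with human TDP1 were seeded at 400 cells/well in medium containing 20 nM camptothecin, exposed to pin-transferred compounds, and grown at 37 °C for at least 48 hr. Viability was read as ATP luminescence.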
VDR inhibitor: blocks the human vitamin D receptor. P11473. VDR-SRC2-3 peptide fluorescence polarization, 2 h. Potency, µM, without a hit: max response, negative = inhibition, actives largely listed as inhibitors. 0.93% of 400,000 active. AID 504847
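Fluorescence polarization assay measuring small-molecule disruption of VDR binding to the coregulator peptide SRC2-3. Compounds were pin-transferred (23 nl) into the reagent mix and incubated 2 h at room temperature before reading.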
DT40 TDP1 no CPT: qHTS for Inhibitors of human tyrosyl-DNA phosphodiesterase 1 (TDP1): qHTS in cells in absence of CPT; DT40 Tdp1-/- hTDP1 cells, no CPT, ATP luminescence, 48 h; Potency, µM (doses to about 46.2 µM), inactives show at the highest dose activity change, negative = growth inhibition, actives largely listed as inhibitors; 15% of 420,000 active; AID 686978, 2013; note: nearly all actives have a fitted effect of over 55% in size
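DT40 Tdp1-/-;hTDP1 cells, no CPT (DMSO vehicle only), 400 cells/well; compounds pin-transferred; ≥48 hr, 37 °C; CellTiter-Glo 30 min RT dark, luminescence read.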
Starred values were filed as active, the others as inactive; ? = inconclusive; . = no result shown; [ ] = another dose, or the depositor's remark. An excerpt weighted towards active compounds, which were near 18% of everything screened. Calls come from the whole dose curve; as a rule, active = well fitted curve in the direction sought with a large enough effect; inconclusive = small, poorly fitted or top-dose-only effect, or another doubt; inactive = no such curve, though single readings can be large; an effect the other way counts as inactive or inconclusive. % is set by controls: 0 for no effect and ±100 for the full control effect; potency is the fitted concentration of half-maximal effect.

SMILES | TDP1 block | KAT2A inh | PLK1 PBD block | TDP1 cell CPT | VDR inhibitor | DT40 TDP1 no CPT
Cc1cccc(C)c1NC(=O)C[n+]1cc(-c2ccccc2)n2c1CCC2 | -1.2% | -8.3% | -4.6% | 1.0% | 1.6% | -4.3%
COc1cccc(S(=O)(=O)N(C)C[C@@H]2OCc3cn(nn3)CCCC(=O)N([C@@H](C)CO)C[C@H]2C)c1 | . | . | -16.2% | -18.4% | . | -25.5%
O=S(=O)(c1ccc(Br)cc1F)N1CCC(O)CC1 | . | . | -22.7% | 2.8% | -9.5% | -9.0%
COc1ccc(N(CC(=O)Nc2ccccc2OC)S(=O)(=O)c2ccc(NC(C)=O)cc2)cc1 | 5.4% | 1.6% | -16.7% | 5.17µM* | -16.0% | 5.17µM*
S=c1ncc2[nH]c(=S)[nH]c2[nH]1 | . | . | 1.68µM* | -0.4% | 31.6µM* | ?
Cc1ccc(N(C)C(=O)c2sc3nc4n(c(=O)c3c2C)CCCC4)cc1C | -6.5% | ? | . | 23.1µM* | 16.5% | 18.4µM*
O=C1NC[C@H](Cc2ccc(O)cc2)N(C[C@@H]2CCCN2C[C@H](Cc2ccccc2)N2C[C@H](Cc3ccccc3)N(CC3CCCCCC3)C(=O)C2=O)C1=O | . | . | -6.0% | ? | . | ?
CCN1CCN(c2ccc(S(=O)(=O)N3CCOCC3)cc2NC(=O)CC(C)C)CC1 | 0.5% | 3.6% | 4.5% | 2.8% | -5.9% | 4.4%
CCN(CC)CCNC1=NCCn2c1cc1cc(OC)ccc12 | 4.6% | -6.1% | -11.9% | 20.6µM* | 6.1% | ?
CCc1ccc(O)c(N=Cc2ccccc2O)c1 | 7.0% | -3.6% | 0.1% | ? | 4.5% | -14.6%
CCCCC1CCC(C(=O)N(CCCC)c2c(N)n(CCCC)c(=O)[nH]c2=O)CC1 (centres undefined) | 1.1% | 4.6% | -11.9% | 11.6µM* | 6.1% | 20.6µM*
CCC1=[N+](CC(=O)c2ccc(C)cc2)CCn2c(C)ccc21 | 5.4% | 12.8% | -10.5% | 2.91µM* | -3.7% | 2.06µM*
CCC(=O)Nc1ccc(NC(=O)/C=C/c2ccc(Cl)cc2)cc1 | 2.7% | -1.6% | 29.9µM* | -24.2% | ? | -25.0%
CCCCOC(=O)C(C)Nc1n[nH]c(=S)[nH]c1=O (centres undefined) | -6.8% | -4.1% | 26.7µM* | -11.3% | -15.2% | 0.0%
O=C1C(=O)c2ccccc2C(O)=C1CC=C(Cl)Cl | . | . | -8.3% | ? | -28.7% | ?
CCc1nnc(SCc2nc(-c3ccccc3Cl)oc2C)c2cc3sc(C)cc3n12 | -5.1% | 1.2% | . | ? | 19.1% | -27.3%
CCN(CC(=O)Nc1cc(S(=O)(=O)N2CCCCC2)ccc1Cl)Cc1ccccc1 | . | 2.0% | 1.6% | 16.4µM* | -7.0% | 18.4µM*
N#CC(C#N)=CC1=C2OC(c3ccccc3)=CC(c3ccccc3)=C2CCC1 | 3.9% | -2.3% | -3.3% | 25.9µM* | 1.3% | 13µM*
CCN(CC)C(=O)Cn1ncc2c([nH]c3ccc(C)cc32)c1=O | 1.1% | 5.1% | . | 6.3% | 13.2% | -3.3%
COc1cc(OC)cc(C(=O)Nc2ccc(S(=O)(=O)N3CCOCC3)cc2)c1 | . | -1.9% | 3.5% | -13.7% | -29.3% | 7.8%
CCOC(=O)c1ccc(N2CCN(c3cc(C)ccc3C)CC2)c(N)c1 | . | 10.7% | 1.6% | 14.6µM* | 3.5% | 16.4µM*
O=C(c1ccc(S(=O)(=O)N2CCCC2)cc1)N1CCN(Cc2ccc3c(c2)OCO3)CC1 | 6.8% | 1.2% | -8.7% | ? | 3.1% | 16.4µM*
Cc1ccccc1-n1ncc2c([N+](=O)[O-])cc([N+](=O)[O-])cc21 | 10.3% | 4.5% | -10.9% | 25.9µM* | -1.2% | 20.6µM*
O=C(O)c1ccc(NNC(=S)Nc2cc(C(F)(F)F)ccc2Cl)cc1 | 7.6% | -9.6% | 21.2µM* | ? | 22.4µM* | ?
O=C1NC(c2ccccc2)=C(c2ccc3ccccc3n2)C(c2ccccc2)N1 (centres undefined) | 7.9% | -4.8% | -3.7% | ? | 3.1% | 25.9µM*
SMILES | TDP1 block | KAT2A inh | PLK1 PBD block | TDP1 cell CPT | VDR inhibitor | DT40 TDP1 no CPT
C(=N\Nc1nc(Nc2ccccc2)nc(Nc2ccccc2)n1)/c1ccncc1 | 0.0% | -7.8% | -4.2% | ? | 19.6% | -21.3%
CC[C@@H](C)[C@@H]1CN([C@@H](CN2CCC[C@H]2CN2C(N)=NC[C@H]2C(C)C)C(C)C)C(=N)N1CCc1ccc(Cl)c(Cl)c1 | -9.3% | -1.4% | -12.4% | ? | 15.9% | 16.4µM*
COC(=O)c1cc(NS(=O)(=O)c2ccc(NC(C)=O)cc2)ccc1Cl | 8.4% | -7.5% | -0.8% | ? | -0.8% | ?
CCOC(=O)c1ccc(NC(=O)c2nc[nH]c2C(=O)NCCCCCNC(=O)OC(C)(C)C)cc1 | 5.0% | 5.1% | -5.5% | ? | -2.6% | 18.4µM*
CCN1CCN(S(=O)(=O)c2ccc(Cl)c(C(=O)Nc3nnc(CC(C)C)s3)c2)CC1 | 2.9% | -7.8% | -0.9% | 23.1µM* | 6.9% | ?
Oc1c(Br)cc(Br)cc1/C=N/Nc1ccc(Cl)nn1 | . | -7.6% | -9.2% | ? | -12.7% | 2.91µM*
CSc1ccc(S(=O)(=O)N(C)Cc2ccccc2)cc1 | -5.1% | -9.2% | 2.2% | 1.3% | -14.5% | -13.9%
NC(=O)CSc1ncc2c(n1)-c1ccccc1N(Cc1cccc(F)c1)S2(=O)=O | -2.6% | -5.7% | . | ? | 1.6% | ?
COc1ccc(CNCC(O)(c2ccccc2)c2ccccc2)cc1 | . | -5.9% | -0.2% | ? | -17.0% | 18.4µM*
O=S(=O)(c1ccc(Oc2ccccc2)cc1)N1CCOCC1 | 2.2% | -4.3% | 4.9% | -5.3% | -10.1% | -17.5%
CS(=O)(=O)c1nc(S(=O)(=O)c2ccc(Cl)cc2)c(NCCCN2CCOCC2)s1 | 1.0% | -2.7% | -20.9% | -3.2% | -8.5% | 21.5%
O=C(Cn1cc2c(n1)CCCC2)NC1CCCCCC1 | 4.3% | -5.2% | -27.5% | -15.4% | -16.7% | -10.7%
COc1ccccc1NS(=O)(=O)c1ccc(C)c(NC(=O)c2c(C)noc2C)c1 | 0.7% | -2.2% | -3.8% | -13.8% | -21.8% | ?
Cc1ccc(C)c(NC(=O)Cn2cc(C(=O)C3CCCCC3)c3ccccc32)c1 | 2.1% | 0.0% | . | ? | -3.8% | ?
Fc1ccc(/C=C2\CCCC3=C2Nc2ncnn2C3c2ccc(F)cc2)cc1 (centres undefined) | 12.8% | -11.8% | 23.8µM* | 14.6µM* | ? | 18.4µM*
COc1ccc(N2C3=C(C(=O)CC(C)(C)C3)C(c3ccccc3OC)C3=C2CC(C)(C)CC3=O)cc1 | 4.2% | 1.9% | -1.3% | ? | -12.6% | 16.4µM*
CCOC(=O)c1c(-c2ccccc2)nnn1-c1nc(OCC)nc(N2CCCCC2)n1 | 2.6% | -12.5% | -15.4% | 18.4µM* | -3.5% | ?
Cc1ccc(/C=N/n2cnc3sc4c(c3c2=O)CCCC4)o1 | 2.1% | -0.4% | -15.0% | -21.0% | -5.2% | -17.8%
O=C(Nc1nc(-c2ccc3c(c2)OCO3)cs1)C1CC1 | 4.3% | 2.2% | -7.6% | 2.31µM* | -0.1% | 2.31µM*
